Assay results from the supplement of paper PMC6992640.
± gives the standard deviation of the averaged measurements.

Key:
Assay in all cases: cell viability (% of vehicle); higher = less cytotoxic
Details in all cases: 10 µM; 72 h
HCI01 = tested on: HCI01 (cells of a triple-negative basal-like breast cancer xenograft)
HCI03 = tested on: HCI03 (cells of an ER-positive luminal breast cancer xenograft)
HCI09 = tested on: HCI09 (cells of a triple-negative luminal androgen receptor type breast cancer xenograft)
HCI11 = tested on: HCI11 (cells of an ER-positive luminal breast cancer xenograft)
HCI13 = tested on: HCI13 (cells of an ER-positive luminal breast cancer xenograft)
HCI16 = tested on: HCI16 (cells of a triple-negative basal-like breast cancer xenograft)
UCD52 = tested on: UCD52 (cells of a triple-negative basal-like breast cancer xenograft)
WHIM2 = tested on: WHIM2 (cells of a triple-negative basal-like breast cancer xenograft)
WHIM30 = tested on: WHIM30 (cells of a triple-negative basal-like breast cancer xenograft)
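Also: PDX cells carrying CMV promoter-driven luciferase, viability read as total photon flux per second by IVIS imaging following D-luciferin, vehicle control 0.1% DMSO.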

Compound	cell viability (HCI01)	cell viability (HCI03)	cell viability (HCI09)	cell viability (HCI11)	cell viability (HCI13)	cell viability (HCI16)	cell viability (UCD52)	cell viability (WHIM2)	cell viability (WHIM30)
S=C(NCc1ccc2c(c1)OCO2)N1CCN(c2ncnc3c2oc2ccccc23)CC1 [Amuvatinib (MP-470, HPK 56)]	107 ± 48	120	40 ± 18	81.7	82 ± 9.2	84.3	73 ± 1.1	149 ± 3.3	75.2 ± 9.7
Cc1ncc([N+](=O)[O-])n1CCO [Metronidazole]	91.9 ± 32	135	90.8 ± 28	89.6	104 ± 9	133	77.3 ± 7.2	81 ± 16	131 ± 4.7
Cl.Cl.OCCOCCN1CCN(C(c2ccccc2)c2ccc(Cl)cc2)CC1 (stereo not given) [Hydroxyzine 2HCl]	169 ± 3.3	99.9	112 ± 5.6	117	85.42 ± 0.6	128	76.48 ± 0.64	97.2 ± 2.3	140 ± 23
CC(c1cc2ccccc2s1)N(O)C(N)=O (stereo not given) [Zileuton]	101 ± 13	136	105 ± 10	101	134 ± 24	128	112 ± 4	112 ± 21	134 ± 13
COC(=O)C1=COC(O)C2C(CO)=CCC12 (stereo not given) [Genipin]	168 ± 20	138	95.3 ± 6	98.6	119 ± 2.7	198	110 ± 5.3	124 ± 11	155 ± 9.6
O=c1[nH]c(=O)n(C2CCCO2)cc1F (stereo not given)	158 ± 9.9	110	109 ± 5.2	112	89.2 ± 7.7	143	116 ± 20	130 ± 13	130 ± 0.83
CCCCC1=NC2(CCCC2)C(=O)N1Cc1ccc(-c2ccccc2-c2nn[nH]n2)cc1 [Irbesartan]	86.3 ± 2	105	94.6 ± 3.9	91.8	114 ± 2.4	107	103 ± 5.5	105 ± 4.9	82.7 ± 24
CCN1CCN(c2cc3c(cc2F)c(=O)c(C(=O)O)cn3C2CC2)CC1 [Enrofloxacin]	105 ± 14	106	99.9 ± 18	91.8	121 ± 8.5	111	124 ± 5.2	130 ± 18	80.5 ± 6.2
C[C@H](C(=O)O)c1ccc(-c2ccccc2)c(F)c1 [(S)-Flurbiprofen]	109 ± 15	138	98.3 ± 21	78.6	98.7 ± 1.3	107	103 ± 2.4	103 ± 13	106 ± 5.7
CC(=O)OC1(C(C)=O)CCC2C3C=C(Cl)C4=CC(=O)C5CC5C4(C)C3CCC21C (stereo not given) [Cyproterone Acetate]	88.6 ± 12	112	73.1 ± 17	87.1	145 ± 8	110	89.2 ± 7.3	116 ± 34	128 ± 7.7
